Hits are enriched below; roughly 11% of the tested compounds scored in any of these assays.
AMA1-RON2 inh: AMA1-RON2 (P. falciparum) interaction inhibition; AlphaScreen AMA1-biotinylated RON2 peptide binding; Potency, µM (doses to about 58.2 µM), for the others: at the highest dose activity change, negative = inhibition, most hits filed as inhibitors; actives 0.2% (n = 360,000); AID 720542;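 note: 0% = vehicle wells and -100% = peptide control; nearly all actives have a fitted effect of over 45% in size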
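AMA1 (3D7) with his tag at 25 nM final met compounds first, then biotinylated RON2 peptide at 25 nM; detection used donor plus acceptor beads, 10 µg/mL apiece, read by AlphaScreen after 30 min at room temperature.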
AmpC detergent: AmpC beta-lactamase inhibition with detergent present; actives 0.041% (n = 370,000); AmpC hydrolysis of nitrocefin, absorbance 480 nm, 0.01% Triton; P00811; Potency, µM (series often up to 114 µM), for inactives: at the highest dose activity change, negative = inhibition, actives largely listed as inhibitors;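 note: 0% = no-compound wells and -100% = no-enzyme wells; nearly all actives have a fitted effect of over 25% in size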
Target sequence (P00811 whole entry, looked up): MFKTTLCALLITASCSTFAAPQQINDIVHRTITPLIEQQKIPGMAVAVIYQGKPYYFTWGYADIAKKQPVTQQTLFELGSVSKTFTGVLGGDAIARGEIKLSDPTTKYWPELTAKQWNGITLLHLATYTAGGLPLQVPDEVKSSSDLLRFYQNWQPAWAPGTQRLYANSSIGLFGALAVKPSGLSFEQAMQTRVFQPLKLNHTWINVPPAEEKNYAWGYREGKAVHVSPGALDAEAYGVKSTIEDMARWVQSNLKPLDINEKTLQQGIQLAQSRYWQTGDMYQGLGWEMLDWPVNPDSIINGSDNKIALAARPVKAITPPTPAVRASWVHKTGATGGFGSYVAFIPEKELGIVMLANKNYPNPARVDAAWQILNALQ
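20 mM phosphate pH 7.0 + 0.01% (detergent screen) or 0.0001% Triton X-100; 5.3 nM AmpC reagent; cpd preinc 15 min RT; nitrocefin (800 uM stock) to start; A480 q20 s × 4 min; Activity was normalised to no-enzyme and no-compound control wells.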
Pf growth 96h: P. falciparum growth inhibition at 96 hour, primary screen for plastid delayed-death inhibitors. Potency, µM (titrated, usually from 28.7 µM), inactives show top-dose activity change, negative = inhibition, most hits filed as inhibitors. P. falciparum luciferase reporter growth, 96 h. actives 6.9% (n = 320,000)
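P. falciparum expressing integrated firefly luciferase grown in erythrocytes (2% hematocrit, 0.05% parasitemia final) with compounds for 96 hours at 37 C, 5% CO2. Growth inhibition read as loss of luminescence after adding luciferase detection reagent.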
Pf growth 48h: P. falciparum growth inhibition at 48 hours (one generation); Potency, µM (doses to about 28.7 µM), for the others: at the highest dose activity change, negative = inhibition, hits mostly inhibitors; actives 5.9% (n = 310,000); P. falciparum luciferase growth in erythrocytes, 48 h; AID 504832
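Growth was read as firefly luciferase luminescence after a 48 h, 37 C, 5% CO2 exposure of compounds to reporter-bearing P. falciparum cultures (0.1% parasitemia, 2% hematocrit final) in Albumax-supplemented RPMI 1640.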
HCV inh: HCV inhibition; Huh7.5.1 HCVcc-Cre infection, luciferase reporter, 44 h; Potency, µM (titrated, usually from 41.8 µM), without a hit: top-dose activity change, negative = inhibition, most hits filed as inhibitors; actives 3.4% (n = 340,000)
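A cell-based infection assay in which seeded cells (1,000 per well) receive test compound after 4 h, are inoculated with HCVcc-Cre at approximately 0.5 moi, and are incubated 44 h before luminescence detection.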
AmpC inh no detg: inhibitors of E. coli AmpC beta-lactamase without detergent; P00811; AmpC nitrocefin hydrolysis, absorbance 480 nm, 0.0001% Triton; Potency, µM (highest dose often 57.1 µM), without a hit: at the highest dose activity change, negative = inhibition, actives largely listed as inhibitors; actives 0.52% (n = 330,000); AID 485341;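 note: plate controls were no compound for no effect and no enzyme for full effect; nearly all actives have a fitted effect of over 20% in size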
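20 mM phosphate pH 7.0 + 0.01% (detergent screen) or 0.0001% Triton X-100; 5.3 nM AmpC reagent; cpd preinc 15 min RT; nitrocefin (800 uM stock) to start; A480 q20 s × 4 min; Activity was normalised to no-enzyme and no-compound control wells.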
An asterisk follows results filed as active; ? = inconclusive; . = not tested or not shown; [ ] = dose if it differs, or a comment. Calls come from the whole dose curve; as a rule, active = well fitted curve in the direction sought with a large enough effect; inconclusive = small, poorly fitted or top-dose-only effect, or another doubt; inactive = no such curve, though single readings can be large; an effect the other way counts as inactive or inconclusive. Unless noted, % is set by controls: 0 for no effect and ±100 for the full control effect; potency is the fitted concentration of half-maximal effect.

SMILES	AMA1-RON2 inh	AmpC detergent	Pf growth 96h	Pf growth 48h	HCV inh	AmpC inh no detg
O=C(CSc1cn(CCNC(=O)c2c(F)cccc2F)c2ccccc12)Nc1ccc2c(c1)OCCO2	.	3%	.	.	.	.
CCCCSCCCNC(=O)C1CCC(CNS(=O)(=O)c2c(C)cc(C)cc2C)CC1 (configuration not stated)	.	-2%	.	.	.	.
CCOC(=O)N1CCN(CC(=O)Nc2ccc(F)c(F)c2)CC1	-2%	5%	17%	16%	2%	6%
CCCCc1cn([C@@H](CCCCNC(=O)OC(C)(C)C)C(=O)N2CCN(C(=O)OC(C)(C)C)CC2)nn1	12%	6%	10µM*	15µM*	14%	188%
CN(Cc1ccccc1)C(=O)CN1CCN(C(c2ccccc2)c2ccccc2)CC1	-20%	-8%	10µM*	-33%[5.75 µM]	?	-8%[2.29 µM]
COc1ccc(-c2cc(=O)oc3c(C)c(OC(C)C(C)=O)ccc23)cc1 (configuration not stated)	9%	-1%	-26%	-14%	?	65%
CCCCCCN1CCN(c2ccc(Cl)cc2)CC1	35µM*	?	24%	-28%	-4%	-39%
O=c1cc(-c2ccccc2)[nH]c2ccccc12	0%	?	2%	1.5µM*	-26%	-9%
CCOc1ccccc1NC(c1nnc(-c2ccccc2)o1)c1ccc(F)cc1Cl (configuration not stated)	.	-2%	.	.	.	.
Cc1ccc(-n2ncc(C(=O)Nc3ccc4c(c3)OCO4)c2C2CCN(C(=O)OC(C)(C)C)CC2)c(C)c1	.	25%	.	.	.	.
O=C(CC1C(=O)NCCN1Cc1cccc(C(F)(F)F)c1)NCCc1cnccn1 (configuration not stated)	38%	-1%	2.1µM*	33%	5%	194%
Cc1cc([N+](=O)[O-])ccc1NCc1ccc2ccccc2c1	-23%	?	9%	-3%	11µM*	-31%
CC(C)(C)NC(=O)C1CCN(S(=O)(=O)c2ccc(Br)cc2)CC1	2%	?	-10%	9.3µM*	13%	-6%
Cc1nnc(NCc2ccc(F)cc2)c2c1nnn2Cc1ccccc1Cl	.	22%	.	.	.	.
Cc1oc(C)c2c(=O)ccc3c(c12)OC(N)=C(C#N)C3c1ccc(F)cc1 (configuration not stated)	-23%	0%	-2%[5.75 µM]	13µM*	-2%	-16%
C=CCN(c1ccccc1)S(=O)(=O)c1cc(C(=O)NC2=NCCS2)ccc1Cl	107%	2%	?	?	16%	-28%
Cc1cccc(Nc2nc(C)nc3c2oc2ccccc23)c1	-17%	7%	?	?	13µM*	45%
CCN1CCN(Cc2ccc(NC(=O)c3cc(NC(=O)C4=NN(c5ccccc5)C(=O)C4)cc(OC)c3)cc2C(F)(F)F)CC1	11%	-5%	0.33µM*	0.93µM*	11%	11%
CC1CCCN(C(=O)CNC(=O)c2sc3ccccc3c2Cl)C1 (configuration not stated)	-6%	1%	130%	100%	?	-1%
O=C(NCCCN1CCOCC1)c1ccc2c(=O)n(Cc3ccccc3)c(=S)[nH]c2c1	8%	1%	?	-18%	?	49%
O=C(O)c1ccccc1-c1ccc(/C=c2\sc3nc4cc(Br)cnc4n3c2=O)o1	11µM*	0%	4%	-7%	6%	-38%
CCCN1Cc2cccc(C(=O)NC(CC(=O)OCC)c3ccc(OC(C)C)cc3)c2C1=O (configuration not stated)	-18%	-6%	-16%	13µM*	?	174%
CCN(CC)c1nc2c(c(=O)[nH]c(=O)n2C)n1CCOc1ccccc1	-8%	?	0.66µM*	0%	-11%	5%
Cc1cc(NCc2ccc(Cl)cc2)n2cnnc2n1	.	8%	.	.	.	.
CC12CCC(=O)N1C(C(=O)Nc1cc(Cl)ccc1N1CCCC1)CS2 (configuration not stated)	-16%	3%	?	?	8.9µM*	48%
SMILES	AMA1-RON2 inh	AmpC detergent	Pf growth 96h	Pf growth 48h	HCV inh	AmpC inh no detg
COc1cccc(CNc2ncnc3onc(-c4ccc(F)cc4)c23)c1	.	2%	.	.	.	.
C=C(C)CNC(=S)NN=C1c2ccccc2-c2ccccc21	-11%	1%	?	2%	11µM*	-40%
COc1cc(OC)cc(-c2c(-c3cccs3)c3cc(-c4ccc(OC)c(OC)c4)ccc3n2C)c1	-11%	0%	?	6.6µM*	?	-26%
COc1cccc(NC(C)C(=O)Nc2cc([N+](=O)[O-])ccc2Cl)c1 (configuration not stated)	-14%	-11%	15µM*	-26%	?	-28%
Cn1c(=O)c2c(n3c4ccccc4nc13)NC(=O)CC2c1ccccc1F (configuration not stated)	.	6%	.	.	.	.
COc1ccccc1Nc1c([N+](=O)[O-])cc(C)cc1[N+](=O)[O-]	?	-13%	10µM*	4%	1%	-18%
COc1ccc(C(CNC(=O)C(CCSC)NC(=O)c2ccccc2OC)N2CCCCC2)cc1 (configuration not stated)	-9%	7%	12µM*	?	-21%	59%
Cc1nc2c(sc3nc(N4CCOCC4)c4c(c32)CC(C)(C)OC4)c(-c2ccc(Cl)cc2)c1C(=O)O	1%	2%	9.3µM*	13µM*	13µM*	126%
CC(C)(C)NC(=O)C(c1ccncc1)N(C(=O)Cn1nnc(-c2ccc(F)cc2)n1)c1ccccc1F (configuration not stated)	-5%	-1%	36%	?	7%	-2%
CCc1ccccc1N(C)C(=O)Cn1cnc2sc(C)c(S(=O)(=O)N3CCC(C)CC3)c2c1=O	.	8%	.	.	.	.
NC(=O)c1ccsc1NC(=O)COC(=O)Cc1ccsc1	9%	2%	21%	6%	7%	-30%
CCN1CCN(Cc2ccc(NC(=O)c3ccc(C)c(/C=C/c4cnc(Nc5cc(N6CCNCC6)nc(C)n5)cn4)c3)cc2C(F)(F)F)CC1	5%	0%	?	?	?	118%
O=C(O)CCc1nnc2cnc3ccccc3n12	.	20%	.	.	.	.
COC(=O)c1ccc(CN2CCC(Oc3ccc(C(=O)N4CCCCC4)cc3)CC2)cc1	-8%	.	.	.	?	.
COc1ccc(NC(=O)C2CCCN(c3ncccn3)C2)cc1 (configuration not stated)	-5%	-9%	-3%	59%	6%	-11%
CC(C)C(=O)Nc1ccc(N2CCN(c3ccc(F)cc3)CC2)cc1	-9%	-4%	3%	37%	4%	-13%
O=C(O)CN(c1ccccn1)S(=O)(=O)c1ccccc1	?	-3%	18%	.	13%	-7%
Cc1ccc2c(c1)c1c(n2CC(O)CNC(C)(C)C)CCCC1 (configuration not stated)	-28%	-15%	?	.	?	33%
O=C(Nc1nccs1)C1CCN(S(=O)(=O)c2cccs2)CC1	17%	7%	2%	0%	-12%	-27%
CCc1nc2c(cnn2-c2ccc(F)cc2)c(=O)n1-c1ccc(N2CCC(C)CC2)cc1	-3%	-10%	3.3µM*	.	0%	-16%
Cc1ccc(-c2csc(-c3nc(-c4ccc(Br)s4)cs3)n2)cc1	.	-2%	.	.	.	.
CCOC(=O)c1cn(CC)c2ccc(S(=O)(=O)N3CC(C)CC(C)C3)cc2c1=O (configuration not stated)	14%	-4%	69%	2%	.	-46%
